The source of these data is PubChem BioAssay (Tox21).

Structures are written as SMILES. Inconclusive results are not listed. Activity calls are given as the source filed them. Unless noted, calls follow the shape of the dose curve; as a rule, active = well fitted curve in the direction sought with a large enough effect in the repeat runs; inconclusive = weak or mixed curves; inactive = no such curve, though single readings can be large; an effect the other way counts as inactive or inconclusive.

Assay [1] in a line: qHTS assay for small molecule agonists of the p53 signaling pathway (AID 651631; calls by dose curve; also: nearly all actives have a fitted effect of over 15% in size). In outline:
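We treat p53RE-bla HCT-116 cells with compounds for 16 h at 37 °C, add LiveBLAzer B/G FRET substrate for 2 h at room temperature, and measure fluorescence intensity.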

The nature of assay [2]: qHTS assay for small molecule agonists of the p53 signaling pathway - cell viability (AID 651633; calls by dose curve;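 also: p53RE-bla HCT reporter cells with a stable beta-lactamase p53 reporter; nearly all actives have a fitted effect of over 30% in size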). The method, boiled down: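 Viability counter-read: CellTiter-Glo luminescence (30 min, room temperature) in the same p53RE-bla plates. These plates had been exposed to compounds for 16 h at 37 C.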
Assay [3] is described as follows: qHTS assay for small molecules that induce genotoxicity in human embryonic kidney cells expressing luciferase-tagged ATAD5 - cell viability (AID 651634; calls by dose curve; also: nearly all actives have a fitted effect of over 25% in size). The method, boiled down: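 Viability read: CellTiter-Fluor fluorescence, 30 min at 37C. Cells: HEK293T, luciferase-tagged ATAD5. Exposure: 15.5 hr, 37C, 5% CO2, compound or DMSO vehicle.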
Assay [4] in a line: qHTS assay for small molecule disruptors of the mitochondrial membrane potential - cell viability (AID 720634; calls by dose curve;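 also: human HepG2 liver cancer cells; nearly all actives have a fitted effect of over 20% in size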). The method, boiled down: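 HepG2, 1 hr compound, 37 C. ATP luminescence via CellTiter-Glo, 30 min RT, same well as m-MPI.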
In general terms: Quantitative high-throughput screening tests each substance at several concentrations.

The nature of assay [5]: qHTS assay for small molecule disruptors of the mitochondrial membrane potential (AID 720635). Also: potency is read from the fitted curve at half-maximal effect. The method, boiled down: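 Mitochondrial membrane potential tracked with Mito-MPS dye, red aggregates (ex 540/em 590 nm) against green monomers (ex 490/em 535 nm). Compound treatment 1 hr at 37C, dye 30 min in HepG2.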
Assay [6] can be described thus: qHTS assay to test for compound auto fluorescence at 590 nm (red) in HepG2 cells (AID 720674). In outline: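 Red autofluorescence (Ex/Em 540/590 nm, Rose Bengal sodium equivalents) was measured in HepG2 cells, 2,000 per well in MEM plus 10% FBS, plated overnight at 37 C. Readings were taken 1 hr after adding 23 nL compound or DMSO, at 37 C and 5% CO2.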
Assay [7] can be described thus: qHTS assay to test for compound auto fluorescence at 535 nm (green) in HepG2 cells (AID 720675).
Assay [8] is described as follows: qHTS assay to test for compound auto fluorescence at 460 nm (blue) in HEK293 cells (AID 720678). The method, boiled down: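 Blue read-out at excitation 405 nm and emission 460 nm follows overnight compound exposure of HEK293 cells at 37C in 5% CO2. Activity is given as auto fluorescence equivalency to triamterene.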
A short description of assay [9]: qHTS assay to test for compound auto fluorescence at 590 nm (red) in HEK293 cells (AID 720679). The method, boiled down: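 Red channel, Ex/Em 540/590nm; signal expressed as equivalency to Rose Bengal sodium. HEK293, 2,000 cells/well, 10% dialyzed FBS; 23 nL compound pinned after 4-5 hr attachment; overnight 37C/5% CO2 before reading.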
Assay [10] in a line: qHTS assay to test for compound auto fluorescence at 460 nm (blue) in HEK293 cell free culture (AID 720681). In outline:
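Blue fluorescence (Ex 405/Em 460 nm, triamterene-equivalent) was read immediately after pin transfer of compound or DMSO into medium (DMEM, 10% FBS) without cells.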

Assay [11] can be described thus: qHTS assay to test for compound auto fluorescence at 535 nm (green) in HEK293 cell free culture (AID 720682). In outline:
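Green-channel intensity (Ex/Em 485/535 nm) was recorded from compound-treated wells containing only DMEM with 10% FBS. Fluorescein provided the equivalency standard.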

Assay [12] can be described thus: qHTS assay to test for compound auto fluorescence at 590 nm (red) in HepG2 cell free culture (AID 720684). The method, boiled down:
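Plate contents were MEM with 10% FBS plus test compound or DMSO, no cells. Fluorescence was recorded with 540 nm excitation and 590 nm emission.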

The nature of assay [13]: qHTS assay to test for compound auto fluorescence at 460 nm (blue) in HepG2 cell free culture (AID 720685). The method, boiled down:
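Compound (23 nL) or DMSO pinned into cell-free MEM with 10% FBS; blue fluorescence read at 405/460 nm excitation/emission, expressed as auto-fluorescence equivalency to triamterene.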

Assay [14] can be described thus: qHTS assay to test for compound auto fluorescence at 535 nm (green) in HepG2 cell free culture (AID 720686).
The nature of assay [15]: qHTS assay to test for compound auto fluorescence at 460 nm (blue) in HepG2 cells (AID 720687). The method, boiled down:
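Blue-channel autofluorescence (Ex/Em 405/460 nm, triamterene-equivalent) was measured after 1 hr compound exposure at 37 C, 5% CO2. Cells were HepG2, plated overnight at 37 C in MEM plus 10% FBS.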

Assay [16] has as its target Glucocorticoid receptor (Homo sapiens) (UniProt P04150). Briefly: qHTS assay to identify small molecule agonists of the glucocorticoid receptor (GR) signaling pathway (AID 720691; active = well fitted activation curve with a large enough effect in the signal ratio in the repeat runs, not every such curve was filed as active; the % refers to the signal ratio). To be noted: GR-bla HeLa, beta-lactamase reporter ratio, 18 h; activation: at 62.4 µM (top of the series). In outline:
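qHTS in GR-bla HeLa cells: 4 h settling at 37 C/5% CO2, 18 h compound incubation at 37 C, 2 h LiveBLAzer B/G FRET substrate at room temperature, fluorescence intensity measured.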

The target is the same in assay [17]. Briefly: qHTS assay to identify small molecule antagonists of the glucocorticoid receptor (GR) signaling pathway (AID 720692; active = well fitted inhibition curve with a large enough effect in the signal ratio in the repeat runs, not every such curve was filed as active; the % refers to the signal ratio). In outline:
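Inhibition of glucocorticoid signalling is measured in HeLa cells with a GRE-controlled beta-lactamase reporter; cells are co-treated with compound and 5 nM dexamethasone (final) for 18 h before FRET substrate readout.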

Assay [18] can be described thus: qHTS assay to test for compound auto fluorescence at 535 nm (green) in HEK293 cells (AID 720680).
Assay [19] can be described thus: qHTS assay to test for compound auto fluorescence at 590 nm (red) in HEK293 cell free culture (AID 720683). In outline: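 Red-channel autofluorescence of compounds in culture medium (DMEM, 10% FBS), no cells, measured at 540/590 nm. Rose Bengal sodium is the reference fluorophore for equivalence.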
Assay [20] in a line: qHTS assay for small molecules that induce genotoxicity in human embryonic kidney cells expressing luciferase-tagged ATAD5 (AID 651632). Also: nearly all actives have a fitted effect of over 15% in size. The method, boiled down:
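Luminescent reporter readout, HEK293T ATAD5-luc line: 16 hr drug exposure (37C, 5% CO2) followed by Amplite, 30 min RT.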

Glucocorticoid receptor (Homo sapiens), sequence (P04150 whole entry, looked up): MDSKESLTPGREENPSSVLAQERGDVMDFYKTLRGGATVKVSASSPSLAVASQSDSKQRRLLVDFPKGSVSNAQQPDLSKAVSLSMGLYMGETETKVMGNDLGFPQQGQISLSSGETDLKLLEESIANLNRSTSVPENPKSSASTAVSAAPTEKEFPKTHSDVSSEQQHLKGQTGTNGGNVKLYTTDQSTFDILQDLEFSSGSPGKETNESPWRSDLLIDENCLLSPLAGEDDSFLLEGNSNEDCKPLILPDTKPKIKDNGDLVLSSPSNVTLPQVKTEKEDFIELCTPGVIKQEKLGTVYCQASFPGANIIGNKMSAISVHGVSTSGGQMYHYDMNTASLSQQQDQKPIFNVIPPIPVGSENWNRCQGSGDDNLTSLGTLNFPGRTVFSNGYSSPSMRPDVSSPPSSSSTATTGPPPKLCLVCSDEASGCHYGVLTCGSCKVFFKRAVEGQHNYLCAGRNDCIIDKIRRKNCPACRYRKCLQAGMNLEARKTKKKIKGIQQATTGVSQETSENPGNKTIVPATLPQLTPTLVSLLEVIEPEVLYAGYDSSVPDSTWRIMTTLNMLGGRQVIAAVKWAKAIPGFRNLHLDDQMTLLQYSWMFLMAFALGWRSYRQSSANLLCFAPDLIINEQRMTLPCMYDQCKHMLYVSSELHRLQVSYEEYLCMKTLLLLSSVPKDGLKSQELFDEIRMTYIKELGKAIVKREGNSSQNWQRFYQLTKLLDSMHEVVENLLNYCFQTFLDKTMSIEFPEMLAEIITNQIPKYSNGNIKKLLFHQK

For `CCCCC(CC)CO` (configuration not stated), the Potency entry in assay [1], in assay [2], in [3], in assay [4], in assay [5] and in [16] was “inactive” each time. Besides, the Potency entry in assay [17] was “inactive”. Further, the compound was classed as inactive in assay [6], in [7], in [8], in assay [9], in assay [10] and in assay [11]. Besides, the compound was called inactive in assay [12], in assay [13], in assay [14] and in [15].
As for `O=c1[nH]c(=O)n([C@H]2C[C@H](O)[C@@H](CO)O2)cc1Br`, the Potency entry in assay [1], in assay [2], in assay [4] and in assay [5] was “inactive” in each case. Besides, the result in assay [6], in assay [7], in assay [8], in assay [9], in [18] and in assay [11] was inactive. For the same compound, the compound was classed as inactive in assay [19], in assay [12], in assay [13], in assay [14] and in assay [15].
Turning to `CC(=O)CC(=O)Nc1ccccc1C`, the Potency entry in assay [1], in assay [2], in assay [3], in [4], in assay [5] and in assay [16] was “inactive” each time. Moreover, the Potency result in assay [17] is “inactive”. Further, the outcome in assay [6], in [7], in assay [8], in assay [9], in assay [11] and in assay [19] was inactive. The compound was called inactive in assay [12], in assay [14] and in [15].
As for `c1ccc2c(c1)ccc1ccccc12`, the Potency result in assay [1], in assay [2], in assay [3], in assay [4], in assay [16] and in assay [17] was “inactive” throughout. Further, the Potency in assay [5] is 59.5 µM (active). Moreover, the result in assay [6], in assay [7], in [8], in assay [9], in assay [18] and in [10] was inactive. The compound was classed as inactive in assay [11], in assay [19], in assay [12], in assay [14] and in assay [15].
Consider `C[C@H]1C[C@H]2[C@@H]3CCC4=CC(=O)C=C[C@]4(C)[C@@]3(F)[C@@H](O)C[C@]2(C)[C@@]1(O)C(=O)CO`, for which the Potency entry in [1], in [2], in [3], in assay [4] and in assay [5] was “inactive” each time. Besides, the result in [7], in [8], in assay [9], in assay [18], in assay [10] and in assay [11] was inactive. In addition, the compound was called inactive in assay [19], in assay [12], in [13], in assay [14] and in assay [15].
For the compound `C=CCNC(N)=S`, the Potency result in assay [1], in assay [2] and in [4] was “inactive” throughout. Besides, the compound was called inactive in assay [20], in [6], in assay [7], in [8], in assay [9] and in assay [10]. Further, the compound was classed as inactive in assay [11], in [12], in assay [14] and in assay [15].
Turning to `O=c1[nH]c(=O)n([C@H]2CCCO2)cc1F`, the Potency entry in [1], in assay [2], in assay [4] and in assay [5] was “inactive” each time. Moreover, the result in [6], in assay [7], in assay [8], in assay [9], in assay [18] and in assay [10] was inactive. Also, the compound was classed as inactive in assay [11], in assay [19], in assay [12], in assay [14] and in assay [15].
Take `COc1cc(Cc2cnc(N)nc2N)cc(OC)c1OC`: the Potency entry in [1], in assay [2], in [4], in [5], in assay [16] and in [17] was “inactive” each time. Also, the compound was called inactive in [20], in assay [7], in [8], in assay [9], in assay [18] and in assay [11]. For the same compound, the call in assay [12], in assay [13], in assay [14] and in assay [15] was inactive.
As to `CC(C)(C)[C@@H](O)[C@@H](Cc1ccc(Cl)cc1)n1cncn1`, the Potency result in assay [1], in assay [2], in assay [4], in assay [16] and in assay [17] was “inactive” in each case. For the same compound, the compound was called inactive in assay [20], in assay [7], in assay [8], in assay [9], in assay [18] and in assay [10]. Moreover, the compound was classed as inactive in assay [11], in assay [19], in assay [12], in [14] and in assay [15].
